# In the supplement of paper PMC4962491:
# ± gives the standard deviation of the averaged measurements.
# Tested on: FaDu
# Experiment: mitochondrial oxygen consumption rate normalised to cell number, Z score vs plate DMSO wells; higher = higher oxygen consumption (negative = OCR reduction)
# Conditions: treatment time 24 h, assay medium: 5 mM glucose, 5 mM pyruvate, 4 mM glutamine
# Procedure: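 Secondary screen: FaDu cells were incubated 24 h with the top 130 primary hits at 0.08, 0.4, 2 or 10 uM. Mitochondrial-specific OCR (basal minus antimycin A) was measured on a Seahorse XF96 in medium with 5 mM glucose, 5 mM pyruvate and 4 mM glutamine and normalised to Hoechst cell number. OCR score = (OCR - mean of plate DMSO wells) / SD of plate DMSO wells. Three repeats.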
# 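Also: compound exposure in DMEM (4 mM L-glutamine, 5 mM glucose), antimycin A injected at 2 µM after the basal reading and its residual OCR subtracted from basal.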
SMILES,mitochondrial oxygen consumption rate normalised (0.08 µM),mitochondrial oxygen consumption rate normalised (0.4 µM),mitochondrial oxygen consumption rate normalised (2 µM),mitochondrial oxygen consumption rate normalised (10 µM)
C[C@]12CC[C@@H]3c4ccc(O)cc4CC[C@H]3[C@@H]1CC[C@@H]2OC(=O)CCC1CCCC1,0.0173 ± 1.4,0.582 ± 0.51,0.375 ± 0.83,-0.125 ± 1.5
Nc1ccc2cc3ccc(N)cc3nc2c1,0.988 ± 0.79,1.43 ± 0.73,-2.56 ± 1.5,-6.68 ± 1.4
CC(C)NCC(O)COc1ccc(CC(N)=O)cc1 (stereo not drawn),0.23 ± 1.7,0.806 ± 0.77,0.178 ± 1,-0.73 ± 1.5
COc1cccc2c1C(=O)c1c(O)c3c(c(O)c1C2=O)C[C@@](O)(C(C)=O)C[C@@H]3O[C@H]1C[C@H](N)[C@H](O)[C@H](C)O1,1.45 ± 1.5,-2.21 ± 0.4,-6.3 ± 0.54,–
C#C[C@]1(O)CC[C@H]2[C@@H]3CCC4=CC(=O)CC[C@@H]4[C@H]3CC[C@@]21CC,0.538 ± 0.4,1.49 ± 0.65,1.15 ± 0.96,1.62 ± 1.1
CCCCCCCCNC(C)C(O)c1ccc(SC(C)C)cc1 (stereo not drawn),0.0353 ± 1.1,-0.376 ± 0.59,0.293 ± 1.8,-7.88 ± 0.64
C=CC1=C(C)c2cc3[nH]c(cc4nc(cc5[nH]c(cc1n2)c(C)c5CCC(=O)O)C(CCC(=O)O)=C4C)c(C)c3C=C,0.0776 ± 2.3,1.29 ± 2,0.447 ± 0.95,-1.43 ± 1.3
O=C(Nc1ccc([N+](=O)[O-])cc1Cl)c1cc(Cl)ccc1O,-1.26 ± 1.4,-0.286 ± 0.41,0.259 ± 0.76,-12.5 ± 0.17
Oc1c(Cl)cc(Cl)c(Cl)c1Cc1c(O)c(Cl)cc(Cl)c1Cl,-0.831 ± 1.9,1.92 ± 0.93,-2.48 ± 0.61,-13.3 ± 0.45
COc1ccc2c(c1)c(CC(=O)O)c(C)n2C(=O)c1ccc(Cl)cc1,-1.16 ± 1.6,-0.0955 ± 0.33,0.286 ± 1.6,-0.792 ± 1.6
O=C1C(O)=C([C@H]2CC[C@H](c3ccc(Cl)cc3)CC2)C(=O)c2ccccc21,-0.607 ± 2.4,1.63 ± 1.6,-0.111 ± 2.5,-3.55 ± 2.2
